Compounds without any hit were thinned out: in the full panel of roughly 79,000, 15% have a hit. Cut-off read from the data, not from the text of the source: active = growth inhibition above about 70%; inactive = the rest.
Key:
[1] = NCI Yeast Anticancer Drug Screen. Data for the rad50 strain (AID 155);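 note: 0% = growth of vehicle-only cultures of the same strain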; conditions: S. cerevisiae rad50 strain growth inhibition; at 50.0 µM; hits give high values
Method in brief: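 DNA repair mutant yeast, compound exposure, growth read-out; inhibition is taken relative to vehicle.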

[2] = NCI Yeast Anticancer Drug Screen. Data for the mec2-1 strain (AID 157); conditions: S. cerevisiae mec2-1 strain, at 50.0 µM, hits give high values
Method in brief: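 mec2-1 yeast strain, carrying an alteration in DNA damage repair or cell cycle control, was exposed to compounds; growth inhibition was measured relative to vehicle-treated controls.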

[3] = NCI Yeast Anticancer Drug Screen. Data for the sgs1 mgt1 strain (AID 161);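 note: 0% = growth of cultures given vehicle only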; conditions: S. cerevisiae sgs1 mgt1 strain, at 50.0 µM, hits give high values
Method in brief: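 Percent growth inhibition was derived by comparing compound-exposed mutant yeast with vehicle-exposed cultures. The strain carries alterations in DNA damage repair.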

[4] = NCI Yeast Anticancer Drug Screen. Data for the cln2 rad14 strain (AID 165);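 note: 0% = growth equal to vehicle treated cultures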; conditions: S. cerevisiae cln2 rad14 strain, at 50.0 µM, hits give high values
Method in brief: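 Yeast carrying cln2 and rad14 alterations (cell cycle control and DNA damage repair) were exposed to compounds. Growth inhibition was measured against vehicle-treated controls.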

[5] = NCI Yeast Anticancer Drug Screen. Data for the mlh1 rad18 strain (AID 175); conditions: S. cerevisiae mlh1 rad18 strain growth inhibition; at 50.0 µM; hits give high values
Method in brief: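 Growth inhibition of the yeast strain was measured after compound exposure and expressed relative to vehicle-treated controls. The strain carries defined defects in DNA damage repair.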

[6] = NCI Yeast Anticancer Drug Screen. Data for the bub3 strain (AID 167); conditions: S. cerevisiae bub3 mutant strain, at 50.0 µM, hits give high values
Method in brief: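 In this screen, a yeast mutant lacking normal mitotic checkpoint function is challenged with compound. Relative growth versus vehicle gives the inhibition value.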

Measured: growth inhibition

CCCCOc1cc(C(=O)O)ccc1[N+](=O)[O-]
inactive: [1] -10.7% | [2] -19.4% | [3] -10.3% | [4] -5.75% | [5] -3.1%

O/N=C1/C(=C/c2ccc(F)cc2)CCCC1C(NO)c1ccc(F)cc1 (stereo not given)
inactive: [1] -3.9% | [2] -22.1% | [3] -8.05% | [4] 3.35% | [5] -17.7%

COC(=O)c1sc2c(=O)c(C(=O)OC)c(C(=O)OC)sc2c(=O)c1C(=O)OC
inactive: [1] 23.1% | [2] 27.4% | [3] 54.3% | [4] -1.1% | [5] 38.6%

O=c1cc(CNC2CC3CCC2C3)[nH]c(=O)[nH]1 (stereo not given)
inactive: [4] -3.45%

C=C1C(=O)OC2C1CCC1(C)CC(Br)C(=O)C(C)C21 (stereo not given)
inactive: [4] 2.1%

CC1(C)C2CCC(I)(C2)C1I (stereo not given)
inactive: [1] 10.9% | [2] 0.45% | [4] -15.8% | [6] 1.55% | [5] 10.3%

CC(O)CN(CC(C)O)c1ccc2c(c1)Cc1ccccc1-2 (stereo not given)
inactive: [1] -13.2% | [2] -13.3% | [4] -20.8% | [6] 36% | [5] -4.6%

CC(C)CC(NC(=O)CN1C(=O)c2ccccc2C1=O)C(=O)O (stereo not given)
inactive: [1] -10.3% | [2] -41.6% | [4] 3.2% | [6] -17% | [5] -24.1%

COc1cc(Br)c(C=O)cc1OC
inactive: [1] 10.5% | [2] 22.9% | [4] -16.1% | [6] 2.95% | [5] 5.5%

NNC(=S)NNc1ccccc1
inactive: [1] 12.2% | [2] 42.4% | [4] -2.65% | [6] 20.4% | [5] 42.7%

CC(C)CC(Nc1ccc2ccccc2c1)C(N)=O (stereo not given)
inactive: [1] -6.9% | [2] -44.4% | [4] 8.65% | [6] 10.8% | [5] -3.4%

Clc1ccc(CSc2cnnc(SCc3ccc(Cl)c(Cl)c3)c2SCc2ccc(Cl)c(Cl)c2)cc1Cl
inactive: [1] 1.2% | [2] 5.15% | [4] -5.9% | [6] -0.8% | [5] 17.1%

CCCCCCC(=O)C(N)Cc1ccccc1 (stereo not given)
inactive: [1] 0.45% | [2] -27.1% | [4] 8.2% | [6] -1.1% | [5] 20%

COc1ccc2c(c1)-c1cc(OC)ccc1C2c1ccccc1
inactive: [1] -1.1% | [2] -9.15% | [4] -57.5% | [6] 5.15% | [5] -7.25%

NC(=O)NCC(N)C(=O)O (stereo not given)
inactive: [1] -4.75% | [2] -5.2% | [4] 1.55% | [6] 1.55% | [5] -1.9%

CC(=O)Nc1ccc(S(=O)(=O)NNC(=O)C(=O)Nc2cccc(Cl)c2)cc1
inactive: [1] -12.5% | [2] -21.4% | [4] 16.4% | [6] -0.1% | [5] -1.6%

CC(=O)CCCO
inactive: [1] -1.6% | [2] -5.75% | [4] -9.4% | [6] 19.1% | [5] -0.9%

CCc1ccccc1NC(=O)C1=C(C)NC(C)=C(C(=O)Nc2ccccc2CC)C1c1ccc(NC(C)=O)cc1
inactive: [1] -11.1% | [2] 19.8% | [4] 13.6% | [6] 11.4% | [5] -4.25%

CC(C)CC(C)(O)C(N)=O (stereo not given)
inactive: [1] -5.15% | [2] -7.55% | [4] -21.8% | [6] 0.35% | [5] -4.95%

CCN(CC)CCCn1c(-c2ccccc2)ccc1-c1ccccc1
inactive: [1] 10.1% | [2] -6% | [4] -16.4% | [6] 21.4% | [5] 18.4%

COc1ccc(C2=C(Cl)c3cc(OC)c(OC)cc3C2=O)cc1OC
inactive: [1] 0.75% | [2] -7.1% | [4] -18.9% | [6] -9.85% | [5] 2.4%

CC(=O)N1C(=O)C2(Nc3cccnc3N2)c2ccccc21 (stereo not given)
inactive: [1] -4.85% | [2] 16.4% | [4] -1.35% | [6] -0.95% | [5] -16.1%

O=C(O)c1c(O)c(O)cc2ccccc12
inactive: [1] 24.1% | [2] -17.8% | [4] -51.5% | [6] 25.6% | [5] 23.4%

CCOc1ccccc1NC(=O)CC(C(=O)OC)C(=O)C(=O)OC (stereo not given)
inactive: [1] -10% | [2] 5.75% | [4] 20% | [6] -8.9% | [5] -9.75%

Cc1ccc(S(=O)(=O)N/N=C/C(O)C(O)C(O)C(O)CO)cc1 (stereo not given)
inactive: [1] 5.9% | [2] -5.15% | [4] -34.1% | [6] -8.45% | [5] 12.3%

c1ccc(-c2ccc(-c3ccccc3)c(-c3ccc4c(c3)CCC4)c2-c2ccccc2)cc1
inactive: [1] 14.1% | [2] 13.3% | [4] 13.9% | [6] -3.85% | [5] 21.8%

C=CCCCCCCCCCCCCCCCCC
inactive: [1] -25.9% | [2] -24.1% | [4] 10.4% | [6] -16.1% | [5] -28%

O=C(O)c1c(O)ccc(O)c1C(=O)O
inactive: [1] -38.5% | [2] -30.8% | [4] -21.1% | [6] -8.8%

C/C=C/C1OCC(C)([N+](=O)[O-])CO1 (stereo not given)
inactive: [1] 23.5% | [2] 10.1% | [4] 12.5% | [6] -1.35% | [5] 31.1%

CC(Oc1ccc2cc(C(=O)c3ccccc3)c(=O)oc2c1)C(=O)O (stereo not given)
inactive: [1] -4.25% | [2] 3.75% | [4] 32.9% | [6] -0.1% | [5] 44.9%

CCCC(O)C(CC)[N+](=O)[O-] (stereo not given)
inactive: [1] 13.6% | [2] 0.95% | [4] 3.65% | [6] 0.1% | [5] 5.75%

C/C(O)=C(\N=Nc1ccccc1)C(N)=O
inactive: [1] -9.45% | [2] 7.95% | [4] -28.9% | [6] -0.8% | [5] -3.45%

COc1ccc(/C=C2\N=C(c3ccc([N+](=O)[O-])cc3)OC2=O)cc1Br
inactive: [1] 29.9% | [2] 21.6% | [4] 23.4% | [6] -1.95% | [5] 29.4%

Cc1cc([N+](=O)[O-])cc(C)c1N
inactive: [1] 1.6% | [2] -11% | [4] -15% | [6] -4.5% | [5] 7.15%

Cc1cc(S(N)(=O)=O)c(SCc2nc(N)nc(N(C)C)n2)cc1Cl
inactive: [1] -30.8% | [2] -22.3% | [4] 9.05% | [6] -37.4% | [5] 7.8%

Cc1ccc(S(=O)(=O)OC2CCCC2OS(=O)(=O)c2ccc(C)cc2)cc1 (stereo not given)
inactive: [1] 0.2% | [2] 14.5% | [4] 23.4% | [6] -2.35% | [5] -9.85%

O=C(O)C1=C(c2ccccc2)C=C(c2ccccc2)C1
inactive: [1] 0% | [2] 0.2% | [6] 48% | [5] 28.9%

Cc1c(C(=O)O)[nH]c2c(Cl)ccc(C)c2c1=O
inactive: [1] -34.2% | [2] -9.15% | [4] -44.5% | [6] 9.8% | [5] 4.75%

OC1OC2COC(c3ccccc3)OC2C(O)C1O (stereo not given)
inactive: [1] 4% | [2] -14.5% | [4] -3.35% | [6] -3.3% | [5] -20.9%

COC(=O)CCCCCCCCC(=O)OC
inactive: [1] 8.9% | [2] 33.8% | [4] 8.95% | [6] 25.8% | [5] 7.15%

CCS(=O)CCC(N)C(=O)O (stereo not given)
inactive: [1] -9.7% | [2] -20.1% | [4] -19.6% | [6] 5.7% | [5] -3.6%

CCOC(=O)/C(=C/n1c(=S)[nH]c2ccc([N+](=O)[O-])cc21)C(=O)c1ccccc1
inactive: [1] -7.55% | [2] -44.8% | [4] -1.35% | [6] -16.7% | [5] -4.65%

Cc1cc(N(CCC#N)CCC#N)ccc1/C=C1N=C(/C=C/c2ccccc2)OC(=O)N\1
inactive: [1] 14.7% | [2] -5% | [4] -10.1% | [6] 1.15% | [5] -13.7%

— PubChem BioAssay (NCI)
